Our source for the inhibition values is PubChem BioAssay AID1063 (University of Pittsburgh Molecular Library Screening Center, 2008).

Broadly, the inhibition is the relative decrease from the control value, in per cent.

Hit rate of the full screen: of about 200,000 compounds, about 18,000 (9%) were called active. The sample as a whole holds a higher share of actives than the screen did. Unmarked numbers belong to inactive results. No stated cut-off is given here; in the data, active means inhibition above about 50%; inactive means the rest.

This assay is described as follows: antileishmanial activity against promastigotes – primary screen (AID 1063).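 Further: promastigotes grown with compound for 44 hours at 28 °C.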 As to conditions: Leishmania major promastigotes, resazurin fluorescence viability; at 10 µM; hits give high values. For orientation: Resazurin is reduced to fluorescent resorufin, in cell work by metabolically active cells.
For the compound `O=C(Nc1cccc(F)c1)N1C2CCC1CC(O)(c1cccnc1)C2` (configuration not stated), the inhibition is 4.96%. Next, `Cc1nnc(SCC(=O)NNC(=O)c2ccc(Cl)cc2)n1CC1CCCO1` (configuration not stated): -2.51%; `O=C1COc2ccc(C(=O)COC(=O)c3cccnc3Cl)cc2N1`: 11%; `Cc1cc(C(=O)NNC(=O)c2cccc(S(=O)(=O)N3CCOCC3)c2)c2ccccc2n1`: -9.98%.

On to `COc1ccc(CNC(=O)COC(=O)/C=C/c2ccc(S(=O)(=O)N3CCOCC3)cc2)cc1`, for which the inhibition was 2.59%.

For `Cc1ccc(S(=O)(=O)/N=C(/Nc2ccc3[nH]c(=O)[nH]c3c2)c2ccccc2)cc1`, the inhibition is -4.98%. Next, `O=C(c1ccccc1-c1ccccc1)N1CCOCC1`: 1.25%; `O=C(Nc1ccc2ccccc2c1)Nc1ccc2snnc2c1`: 100% (active). The same measure for `CCc1nccn1S(=O)(=O)c1cccc([N+](=O)[O-])c1`: 33.6%.

Turning to `Cc1cc(C(F)F)n2nc(C(=O)Nc3ccc(S(=O)(=O)NC45CC6CC(CC(C6)C4)C5)cc3)nc2n1`, the inhibition is 99% (active). Next, `CN(Cc1ccc2nsnc2c1)Cc1nc(Cc2cccc(F)c2)no1`: -4.63%. For the compound `CCN(Cc1nc2ccccc2c(=O)[nH]1)Cc1cc(=O)oc2cc(C)c(C)cc12`, the inhibition was 73.8% (active).

Regarding `COc1ccc(OC)c(CNC(=O)c2cc(=O)[nH]c3ccc(S(=O)(=O)N4CCCC4)cc23)c1`, the inhibition is -4.76%. The same measure for `O=C(CCC1CCCN(Cc2ccc(O)c(Cl)c2)C1)NCc1ccccc1F` (configuration not stated): 45.2%; for `COCCNc1nc(-n2nc(C)cc2C)nc2sc3c(c12)CCCC3`: 64% (active). As to `COc1cc(C(=O)Nc2cc(C(F)(F)F)ccc2-n2cncn2)cc(OC)c1OC`, the inhibition is 15.4%. On to `COc1cc(NC(=S)NCc2ccco2)c(OC)cc1Cl`, for which the inhibition was 7.75%. The same measure for `COc1ccc(CN(C)Cc2nc3cc(OC)c(OC)cc3c(=O)[nH]2)c(OC)c1`: 1.39%. Next, `Cc1ccc(-c2csc(NC(=O)c3cnccn3)n2)cc1C`: -7.05%. Next, `O=C(NCCCN1CCOCC1)c1ccc(N2CCCC2)c([N+](=O)[O-])c1`: -1.2%; `O=C(CN1CCC(O)(c2ccccc2)CC1)Nc1ccc2c(c1)OCCO2`: 3.55%; `Cc1nn(C)c(C)c1CN(C(=O)CCc1nnc(Cc2c[nH]c3ccccc23)o1)C(C)C`: -4.01%.

With `O=C(O)C1CC(=O)N(Cc2cccnc2)C1` (configuration not stated), the inhibition is -7.68%. The same measure for `COC(=O)CCNc1ccc2c(c1)OCCO2`: -0.44%. Next, `Cc1occc1C(=O)Nc1nnc(C2CCCCC2)s1`: 7.17%; `CC(C)(O)C(=O)NN(C(=O)c1ccccc1)c1cccc(Br)c1`: 3.6%.

With `CC1CCCN(CCOCCOc2ccccc2-c2ccccc2)C1` (configuration not stated), the inhibition is 98.6% (active).

On to `c1ccc(CN2CCC(N=C3NN=C(c4ccc5c(c4)OCCO5)CS3)CC2)cc1`, for which the inhibition is 75.9% (active). The same measure for `CCCc1[nH]nc2c1C(c1ccc(OC(=O)c3ccco3)cc1)C(C#N)=C(N)O2` (configuration not stated): 15.8%; for `Cc1ccc(NC(=S)N(CCCN2CCCC2)Cc2cccn2Cc2ccc(Cl)cc2)cc1`: 99.7% (active).

Regarding `Cc1ccc(Cc2nc(-c3cccc(C)c3)no2)cc1`, the inhibition is -3.66%. Next, `COCCCn1c(CCC(=O)O)ccc1-c1ccc(F)cc1`: 2.69%; `CCCCOc1ccc(C(=O)NCc2ccco2)cc1`: -3.02%; `CNC(=S)N1CCC(NC(=O)C(Cc2ccc(F)cc2)NC(C)=O)CC1` (configuration not stated): -5.13%. The same measure for `CCN1CCN(C(c2cccnc2)c2cc(Cl)c3cccnc3c2O)CC1` (configuration not stated): 52.4% (active); for `COc1cc(SC#N)ccc1N=Cc1c(C)[nH]n(-c2ccc(C)cc2)c1=O`: 100% (active); for `CN(/C(=N/S(=O)(=O)c1cccs1)c1ccccc1)c1ccc(O)cc1`: 7.12%. The same measure for `COc1ccc(-c2cc(C(=O)NCCCn3ccnc3)no2)cc1`: 36.3%; for `Cc1nn(CCOc2ccc(Br)cc2)c(C)c1[N+](=O)[O-]`: -0.48%.

Regarding `O=C(CO/N=C/c1ccc(OC(F)F)cc1)NCc1ccc(F)cc1`, the inhibition was 6.32%. The same measure for `N#C/C(=C/c1ccc(N2CCOCC2)o1)C(=O)N1CCOCC1`: 54.5% (active); for `Cc1nnc(SCC(=O)N2CCN(c3ccccc3)CC2)n1-c1ccccc1`: 5.01%; for `COc1c(C)cc(C(=O)C2CCCN(S(=O)(=O)c3c(C)noc3C)C2)cc1C` (configuration not stated): 6.97%. The same measure for `O=C(COc1ccc(S(=O)(=O)N2CCCCC2)cc1)NCc1ccccn1`: -4.35%; for `O=C(CN1CCN(S(=O)(=O)c2ccc(F)cc2)CC1)Nc1ccccc1F`: 1.33%. Next, `CN(c1ccccc1)S(=O)(=O)c1ccc(Cl)c(C(=O)OCC(=O)N2CCOCC2)c1`: 1.28%; `CCCCn1nc(C(=O)OCC(=O)Nc2sccc2C(N)=O)c2ccccc2c1=O`: -6.96%.

As to `CCCC1(C(=O)OC)NC(c2ccco2)C2C(=O)N(C)C(=O)C21` (configuration not stated), the inhibition is 4.05%. Next, `Cc1ccccc1Nc1nc(N)nc(CSc2ccccc2)n1`: 58.8% (active); `CN(C)S(=O)(=O)c1ccc2oc(SCC(=O)Nc3ccccc3F)nc2c1`: 2.57%. The same measure for `COc1cc(/C=N/NC(=O)c2cc(C)n(-c3ccc(F)cc3)c2C)cc(OC)c1O`: 3.76%; for `COc1ccc(C(=O)ON=C2c3ccccc3-c3ccccc32)cc1OC`: -6.29%. The same measure for `Cc1cccc(Nc2ccccc2C(=O)NCc2ccco2)c1C`: 38.2%. On to `COCCNC(=O)c1ccc(-n2c(SCc3cccnc3)nc3ccccc3c2=O)cc1`, for which the inhibition was -2.65%. For `COc1ccc([N+](=O)[O-])cc1NC(=O)CC1SC(=Nc2cccc(C)c2C)N(/N=C(\C)c2ccc(C)cc2)C1=O` (configuration not stated), the inhibition was 30.7%.

In the case of `CCN(CCn1cccn1)Cc1nc(-c2ccc(C(=O)OC)cc2)no1`, the inhibition is 5.81%.

With `CCO[C@@H]1OC(C(=O)N2CCOCC2)=C[C@H](C)[C@H]1CCCO`, the inhibition is -9.37%. The same measure for `CCOC(=O)c1sc(NC(=O)CCN2CCOCC2)c(C(=O)OCC)c1C`: 7.86%; for `O=C(NCCN1CCOCC1)c1c(F)c(F)c(F)c(F)c1F`: -4.01%; for `COc1ccc(C2CC(c3cccs3)Nc3nnnn32)cc1` (configuration not stated): -4.3%.

Regarding `CS(=O)(=O)c1sc2nc(-c3ccccc3)cc(-c3ccccc3)c2c1N`, the inhibition was 3.87%. The same measure for `O=C(NCC1CCN(Cc2ccccc2Cl)CC1)Nc1cccc(Cl)c1`: 76.4% (active).
